The values below come from PubChem BioAssay (NCATS).

Assay [1] deals with Lysosomal acid glucosylceramidase (Homo sapiens) (UniProt P04062). Description: Glucocerebrosidase-p2 (AID 348; in the data active means potency below about 10 µM; further: potency means the concentration at half of the fitted maximal effect). The following applies: purified GBA, blue fluorogenic substrate, 40 min. The essentials:
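Compounds titrated from 0.6 nM upwards against 0.2 nM enzyme in pH 5.9 citric acid/KH2PO4, taurocholate, tween-20; blue fluorogenic substrate 80 uM, 40 min room temperature, stopped and read Ex 365/Em 440 for AC50.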

A short description of assay [2]: AP1 Signaling Pathway (AID 357; active means well fitted curve in either direction with a large enough effect, not every such curve was filed as active;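 further: ME-180 reporter cells stimulated with EGF at its EC50 level; on the % scale 0 is the no-effect control and ±100 the full control effect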). The following applies: ME-180 AP-1-bla reporter, EGF-induced, beta-lactamase ratio, 5 h; at 7.69 µM (top of the series) unless noted. The method in brief:
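In this screen, ME-180 cells in Opti-MEM with 0.5% dialyzed FBS received EC50 EGF and compound titrations for 5 h. AP-1 reporter beta-lactamase was detected via CCF4 ratio, giving AC50 for positive and negative modulators.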

The target of assay [3] is Cytochrome P450 1A2 (Homo sapiens) (UniProt P05177). Put plainly: p450-cyp1a2 (AID 410; calls by dose curve; further: potency means the concentration at half of the fitted maximal effect;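 on activity change, negative = inhibition: -100% = full effect of reference inhibitor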). As to conditions: recombinant CYP1A2, luciferin-ME demethylation, luminescence; series mostly up to 57 µM. The method in brief:
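Inhibition was calculated relative to 57 uM furafylline (full inhibition). The reaction used human CYP1A2 at 20nM with Luciferin-ME at its Km, 100uM, driven by an NADPH-regenerating system for 60 min at room temperature.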

Assay [4] is described as follows: NFAT Signaling Pathway (AID 444; active means well fitted curve in either direction with a large enough effect, not every such curve was filed as active;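 further: carbachol stimulus at about its EC50 of 1 µM final; on the % scale 0 is the no-effect control and ±100 the full control effect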). As to conditions: Jurkat NFAT-bla M1, carbachol, beta-lactamase ratio, 5 h; at 7.69 µM (top of the series) unless noted. The essentials: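 Jurkat cells with NFAT-driven β-lactamase reporter and co-expressed M1 receptor, stimulated with carbachol (final 1 uM, ~EC50), compound titration, 5 h at 37 °C. CCF4 loaded 1 h at RT; 460/530 nm ratio gave %activity and AC50.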

Assay [5] is described as follows: Stat Signaling Pathway (AID 446; active means well fitted curve in either direction with a large enough effect, not every such curve was filed as active;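 further: ME-180 cervical cancer cells given 40 pM IL-6 alongside compound; SIE-controlled beta-lactamase reporter measured as 460/530 nm FRET emission ratio; on the % scale 0 is the no-effect control and ±100 the full control effect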). As to conditions: ME-180 SIE beta-lactamase reporter, IL-6 stimulated, 5 h; at 7.69 µM (top of the series) unless noted. The essentials:
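ME-180 SIE-bla cells; overnight plating; cpd + IL-6 40 pM, 5 h, 37 C; LiveBLAzer 2.5 h RT; 460/530 nm emission ratio. Normalized to 300 pM IL-6 and 125 nM JAK inhibitor controls.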

In assay [6] the target is Glucocorticoid receptor (Homo sapiens) (UniProt P04150). Put plainly: GR-GFP Redistribution (AID 450;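 active means compounds whose dose series gives a full or clear partial fitted curve of increased nuclear translocation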; further: potency means the concentration at half of the fitted maximal effect). As to conditions: U2OS GR-GFP nuclear translocation, laser cytometry, 2 h.
Chain of Glucocorticoid receptor (Homo sapiens) (P04150 whole entry, looked up, the tested form may be a part): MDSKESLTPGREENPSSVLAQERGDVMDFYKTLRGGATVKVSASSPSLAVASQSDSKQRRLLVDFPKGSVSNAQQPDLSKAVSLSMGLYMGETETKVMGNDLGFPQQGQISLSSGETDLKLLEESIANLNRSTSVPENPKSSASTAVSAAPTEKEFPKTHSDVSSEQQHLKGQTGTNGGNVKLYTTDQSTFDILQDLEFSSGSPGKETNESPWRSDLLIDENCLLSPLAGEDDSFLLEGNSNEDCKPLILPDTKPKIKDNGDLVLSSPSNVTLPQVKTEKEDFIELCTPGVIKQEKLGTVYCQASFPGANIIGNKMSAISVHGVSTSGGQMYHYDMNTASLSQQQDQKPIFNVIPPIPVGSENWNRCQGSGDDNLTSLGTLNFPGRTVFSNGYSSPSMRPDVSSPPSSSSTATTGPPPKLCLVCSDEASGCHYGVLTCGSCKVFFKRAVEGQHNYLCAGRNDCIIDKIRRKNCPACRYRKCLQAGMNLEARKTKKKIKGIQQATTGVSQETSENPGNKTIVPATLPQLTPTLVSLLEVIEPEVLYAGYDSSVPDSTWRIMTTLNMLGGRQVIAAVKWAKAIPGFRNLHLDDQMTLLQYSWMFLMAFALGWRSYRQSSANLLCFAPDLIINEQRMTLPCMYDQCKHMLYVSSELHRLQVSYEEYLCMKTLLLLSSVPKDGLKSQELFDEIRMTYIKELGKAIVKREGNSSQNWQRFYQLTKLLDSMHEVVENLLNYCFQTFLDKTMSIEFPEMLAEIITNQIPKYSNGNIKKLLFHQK
Assay [7] has the same target. Put plainly: GR-EFC Redistribution (AID 451; calls by dose curve; further: potency means the concentration at half of the fitted maximal effect). As to conditions: CHO-K1 GR-EFC translocation, beta-gal luminescence, 2 h. The method in brief: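 CHO-K1 cells expressing nuclear EA and GR-ED fragments of b-gal; compounds titrated up to 46 uM final, 2 h at 37 C. GR nuclear translocation read as complemented b-gal luminescence after 1 h RT detection.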
Assay [8] deals with Mitogen-activated protein kinase 10 (Mus musculus) (UniProt Q61831). Description: JNK3 AlphaScreen Assay (AID 530; active means well fitted curve in either direction with a large enough effect, not every such curve was filed as active;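 further: kinase came from lysate of stimulated human HepG2 cells; signal reports phosphorylation of biotinylated GST-cJun 1-79 at Ser73 with 10 µM ATP; on the % scale 0 is the no-effect control and ±100 the full control effect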). The following applies: JNK3 lysate, c-Jun phosphorylation; series mostly up to 57.1 µM. The method in brief:
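qHTS format: compounds tested as titrations against IL-1beta/TNF-alpha-activated HepG2 lysate JNK3 with biotin-GST-cJun substrate and 10 uM ATP at room temperature. Loss of anti-phospho-cJun AlphaScreen signal indicates inhibition.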
In general terms: Alpha assays give light when donor and acceptor beads are brought close together.

Assay [9] deals with 3',5'-cyclic-AMP phosphodiesterase 4B (Homo sapiens) (UniProt Q07343). Put plainly: qHTS Assay for Inhibitors of PDE-IV (AID 607; active means well fitted activation curve with a large enough effect in the main read-out, with a control signal flat, not every such curve was filed as active; further: % of control where 0% means no effect). As to conditions: HEK293 ACTOne CNG channel cells, membrane potential fluorescence; series mostly up to 22.9 µM. The essentials:
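ACTOne HEK293 cells carry a modified cAMP-gated CNG channel and express endogenous PDE4; plated 1000 cells/well, compounds up to 22.9 uM final. Membrane-potential dye fluorescence (ex 535/em 590) was read; parental cells received 10 uM forskolin + 100 uM RO 20-1724.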
(In general: qHTS replaces the single test concentration by a dilution series.)

Assay [10] in a line: qHTS Assay for Identification of Small Molecule Agonists for Hypoxia Response Element Signaling Pathway (AID 914; active means well fitted activation curve with a large enough effect in the signal ratio, with a control signal flat, not every such curve was filed as active; the % refers to the signal ratio; further: potency means the concentration at half of the fitted maximal effect; on activation: % of control where 0% means no effect). The following applies: ME-180 (cervical carcinoma) HRE-bla reporter, beta-lactamase ratio, CoCl2, 17 h; activation: stronger effect = higher value. The essentials:
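A beta-lactamase reporter under hypoxia response element control in ME-180 cells served as the system. Compound titrations plus EC50 CoCl2 ran 17 h at 37 degrees Celsius; AC50 values were fitted from %Activity.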

Assay [11] deals with Dual specificity protein kinase CLK4 (Homo sapiens) (UniProt Q9HAZ1). Description: qHTS Assay for Inhibitors of CDC-like Kinase 4 (ADP-Glo Assay) (AID 1771). Further: nearly all actives have a fitted effect of over 70% in size. Further: potency means the concentration at half of the fitted maximal effect. The following applies: recombinant CLK4, ADP-Glo luminescence; series mostly up to 80 µM. The essentials:
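Kinase reaction: Clk4 at 25 nM, RS repeat peptide substrate at 100 uM, ATP at 1 uM, 1 hr, room temperature. Product ADP detected as luciferase signal via ADP-Glo.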

Assay [12] deals with Ubiquitin carboxyl-terminal hydrolase 1 (Homo sapiens) (UniProt O94782). Put plainly: Inhibitors of USP1/UAF1: Pilot qHTS (AID 504865).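 Further: rhodamine fluorescence freed from ubiquitin-rhodamine substrate followed over time; top concentration of the series differs between compounds; on the % scale 0 is the no-effect control and ±100 the full control effect; nearly all actives have a fitted effect of over 35% in size.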 The following applies: purified USP1/UAF1, Ub-rhodamine cleavage fluorescence; series mostly up to 54.9 µM. The essentials: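 Deubiquitinase activity followed as kinetic rhodamine fluorescence release from 150 nM Ub-Rho. 1 nM USP1/UAF1 with compound, after 15 min room-temperature preincubation, in HEPES pH 7.8 buffer containing TCEP, EDTA, BSA and Tween-20.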
Chain of Ubiquitin carboxyl-terminal hydrolase 1 (Homo sapiens) (O94782 whole entry, looked up): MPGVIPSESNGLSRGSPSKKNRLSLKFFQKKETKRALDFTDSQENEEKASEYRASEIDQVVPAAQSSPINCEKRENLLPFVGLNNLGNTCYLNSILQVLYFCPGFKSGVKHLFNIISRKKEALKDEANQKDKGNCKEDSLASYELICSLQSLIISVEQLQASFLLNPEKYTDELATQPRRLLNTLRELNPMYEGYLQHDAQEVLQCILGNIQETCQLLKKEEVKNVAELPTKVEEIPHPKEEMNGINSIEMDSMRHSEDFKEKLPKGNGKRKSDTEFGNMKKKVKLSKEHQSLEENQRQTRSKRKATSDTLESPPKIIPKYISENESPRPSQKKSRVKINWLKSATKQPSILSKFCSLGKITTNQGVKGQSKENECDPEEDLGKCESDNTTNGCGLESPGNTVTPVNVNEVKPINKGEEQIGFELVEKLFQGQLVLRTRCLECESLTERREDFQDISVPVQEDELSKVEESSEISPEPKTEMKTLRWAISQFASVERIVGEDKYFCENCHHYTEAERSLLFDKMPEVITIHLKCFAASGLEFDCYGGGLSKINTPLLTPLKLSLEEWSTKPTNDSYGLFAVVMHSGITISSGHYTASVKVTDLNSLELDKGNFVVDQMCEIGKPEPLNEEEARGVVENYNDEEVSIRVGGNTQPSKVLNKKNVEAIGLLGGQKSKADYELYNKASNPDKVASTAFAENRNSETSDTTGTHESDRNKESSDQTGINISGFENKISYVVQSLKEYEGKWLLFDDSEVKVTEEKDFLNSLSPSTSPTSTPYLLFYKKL

The nature of assay [13]: Primary qHTS for small molecule stabilizers of the endoplasmic reticulum resident proteome: Secreted ER Calcium Modulated Protein (SERCaMP) assay (AID 1508630). Further: on the % scale 0 is the no-effect control and ±100 the full control effect. The following applies: SH-SY5Y GLuc-SERCaMP (Gaussia luciferase released on ER calcium loss) secretion, thapsigargin, luminescence; series mostly up to 38.4 µM. The essentials: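 GLuc-SERCaMP-expressing SH-SY5Y cells, pretreated 16 h with compound, are challenged with thapsigargin to empty ER calcium stores; after 4 h, coelenterazine is added directly to the medium and luminescence is imaged.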

The target in assay [14] is Dual specificity protein kinase CLK4 (Homo sapiens) (UniProt Q9HAZ1). Put plainly: qHTS Assay for Inhibitors of CDC-like Kinase 4 (ADP-FP Assay) (AID 1795).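 Further: recombinant human CLK4 phosphorylating RS repeat peptide at 1 µM ATP; on the % scale 0 is the no-effect control and ±100 the full control effect; nearly all actives have a fitted effect of over 60% in size.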 The following applies: Transcreener ADP fluorescence polarization; series mostly up to 50 µM. The method in brief:
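Kinase activity was measured as ADP production using Transcreener orange tracer (4 nM) and ADP antibody (1 ug/mL) fluorescence polarization, with ADP calculated from a calibration curve. The 1 h reaction contained 6.25 nM Clk4, 1 uM ATP and 100 uM RS peptide at pH 7.5 with Mg2+.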

Assay [15] has as its target Cytochrome P450 3A4 (Homo sapiens) (UniProt P08684). Description: qHTS Assay for Inhibitors and Substrates of Cytochrome P450 3A4 (AID 884). Further: potency means the concentration at half of the fitted maximal effect; nearly all actives have a fitted effect of over 50% in size. As to conditions: recombinant CYP3A4, Luciferin-PPXE luminescence; series mostly up to 57.1 µM. The method in brief:
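20 nM human CYP3A4 with 25 uM Luciferin-PPXE (at KM) in 200 mM KPO4, preincubated 10 min with compound; NADPH regeneration started a 60 min RT reaction. Luciferin detected by luminescence, normalized to 57 uM ketoconazole as full inhibition.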

The target is the same in assay [16]. Description: qHTS Assay for Activators of Cytochrome P450 3A4 (AID 885). Further: nearly all actives have a fitted effect of over 65% in size. The following applies: recombinant CYP3A4, Luciferin-PPXE luminescence, 60 min; series mostly up to 57.1 µM. The method in brief: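 20nM CYP3A4 + 25uM Luciferin-PPXE (=KM), 200mM KPO4; cpd 10 min RT; NADPH regen, 60 min RT; stop w/ detection buffer, 20 min; luminescence. Normalized to 57 uM ketoconazole.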

The target of assay [17] is Cytochrome P450 2C9 (Homo sapiens) (UniProt P11712). Description: qHTS Assay for Inhibitors and Substrates of Cytochrome P450 2C9 (AID 883). Further: on the % scale 0 is the no-effect control and ±100 the full control effect; nearly all actives have a fitted effect of over 60% in size. The following applies: recombinant CYP2C9, luciferin-H luminescence, 60 min; series mostly up to 57.1 µM. The method in brief:
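Human CYP2C9 (10nM) with Luciferin-H at 100uM (its KM) in 25mM KPO4; compound preincubated 10 min at 37C, then NADPH regeneration for 60 min at 37C. Luciferin read by luminescence after detection reagent; normalized to 57uM sulphaphenazole as full inhibition.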

A number with no mark means an inactive call. Records with an inconclusive call do not appear. The source made the active and inactive calls. Unless noted, the call rests on the fitted dose curve; in most records, active means well fitted curve in the direction sought with a large enough effect; inconclusive means small, poorly fitted or top-dose-only effect, or another doubt; inactive means no such curve, though single readings can be large; an effect the other way counts as inactive or inconclusive. Bounds are passed on as bounds.

Chain of Dual specificity protein kinase CLK4 (Homo sapiens) (Q9HAZ1 whole entry, looked up): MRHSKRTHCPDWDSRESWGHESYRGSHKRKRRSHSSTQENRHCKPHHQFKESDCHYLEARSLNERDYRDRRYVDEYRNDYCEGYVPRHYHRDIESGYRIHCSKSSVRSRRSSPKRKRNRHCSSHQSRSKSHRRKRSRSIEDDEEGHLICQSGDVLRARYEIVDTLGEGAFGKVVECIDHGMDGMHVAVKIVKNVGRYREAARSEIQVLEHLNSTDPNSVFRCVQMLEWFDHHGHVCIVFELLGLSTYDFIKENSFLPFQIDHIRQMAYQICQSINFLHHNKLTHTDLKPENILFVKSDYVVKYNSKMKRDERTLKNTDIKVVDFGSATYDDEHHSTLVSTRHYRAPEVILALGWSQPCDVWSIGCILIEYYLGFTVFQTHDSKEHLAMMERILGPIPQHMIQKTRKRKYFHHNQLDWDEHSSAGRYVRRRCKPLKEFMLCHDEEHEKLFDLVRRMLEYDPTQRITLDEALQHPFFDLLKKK
Chain of Cytochrome P450 1A2 (Homo sapiens) (P05177 whole entry, looked up): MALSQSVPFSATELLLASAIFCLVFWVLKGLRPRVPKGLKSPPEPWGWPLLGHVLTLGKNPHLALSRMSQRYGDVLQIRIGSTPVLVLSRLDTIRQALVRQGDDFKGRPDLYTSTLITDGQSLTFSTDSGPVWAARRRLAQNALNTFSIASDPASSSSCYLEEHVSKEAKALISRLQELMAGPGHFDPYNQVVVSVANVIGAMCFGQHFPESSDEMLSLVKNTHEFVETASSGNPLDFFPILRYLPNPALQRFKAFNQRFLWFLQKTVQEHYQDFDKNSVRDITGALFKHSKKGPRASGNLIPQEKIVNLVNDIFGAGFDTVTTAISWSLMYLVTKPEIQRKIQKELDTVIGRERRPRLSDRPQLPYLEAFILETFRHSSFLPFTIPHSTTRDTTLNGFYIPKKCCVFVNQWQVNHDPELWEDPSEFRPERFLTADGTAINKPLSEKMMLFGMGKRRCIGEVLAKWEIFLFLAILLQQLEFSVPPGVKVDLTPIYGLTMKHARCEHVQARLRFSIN
Chain of Lysosomal acid glucosylceramidase (Homo sapiens) (P04062 whole entry, looked up): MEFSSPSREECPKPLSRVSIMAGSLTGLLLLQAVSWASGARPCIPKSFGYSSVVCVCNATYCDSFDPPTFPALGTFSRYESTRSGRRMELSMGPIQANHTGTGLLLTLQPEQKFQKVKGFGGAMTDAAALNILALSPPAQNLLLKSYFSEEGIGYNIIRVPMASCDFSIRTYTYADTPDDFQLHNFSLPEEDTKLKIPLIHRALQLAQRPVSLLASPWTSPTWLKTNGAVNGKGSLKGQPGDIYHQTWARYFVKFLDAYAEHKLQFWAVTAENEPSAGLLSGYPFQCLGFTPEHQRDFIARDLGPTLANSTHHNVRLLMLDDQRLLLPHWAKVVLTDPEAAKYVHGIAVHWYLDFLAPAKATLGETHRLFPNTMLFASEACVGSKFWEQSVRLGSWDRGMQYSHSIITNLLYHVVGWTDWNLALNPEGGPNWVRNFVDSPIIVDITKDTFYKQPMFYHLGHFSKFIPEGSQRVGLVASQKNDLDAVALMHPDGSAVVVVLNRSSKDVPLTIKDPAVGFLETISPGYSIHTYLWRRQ
Chain of 3',5'-cyclic-AMP phosphodiesterase 4B (Homo sapiens) (Q07343 whole entry, looked up): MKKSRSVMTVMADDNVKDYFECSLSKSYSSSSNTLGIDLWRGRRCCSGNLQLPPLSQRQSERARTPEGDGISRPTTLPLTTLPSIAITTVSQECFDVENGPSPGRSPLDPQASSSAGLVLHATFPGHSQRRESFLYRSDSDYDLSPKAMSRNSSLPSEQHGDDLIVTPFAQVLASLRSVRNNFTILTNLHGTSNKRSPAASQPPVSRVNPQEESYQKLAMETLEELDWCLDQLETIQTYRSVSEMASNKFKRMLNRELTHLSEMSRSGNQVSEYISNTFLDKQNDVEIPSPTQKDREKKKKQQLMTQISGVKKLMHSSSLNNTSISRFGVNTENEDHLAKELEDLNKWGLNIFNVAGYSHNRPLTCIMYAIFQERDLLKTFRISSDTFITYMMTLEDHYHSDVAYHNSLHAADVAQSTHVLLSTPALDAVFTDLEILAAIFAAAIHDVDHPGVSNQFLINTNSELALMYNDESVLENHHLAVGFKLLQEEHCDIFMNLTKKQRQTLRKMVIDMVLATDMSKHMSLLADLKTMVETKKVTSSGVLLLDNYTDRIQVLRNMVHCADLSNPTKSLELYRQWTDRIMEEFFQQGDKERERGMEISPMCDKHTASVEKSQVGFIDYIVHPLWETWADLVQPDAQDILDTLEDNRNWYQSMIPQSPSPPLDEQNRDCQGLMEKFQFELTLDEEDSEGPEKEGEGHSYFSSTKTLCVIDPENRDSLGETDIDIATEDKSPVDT
Chain of Cytochrome P450 3A4 (Homo sapiens) (P08684 whole entry, looked up): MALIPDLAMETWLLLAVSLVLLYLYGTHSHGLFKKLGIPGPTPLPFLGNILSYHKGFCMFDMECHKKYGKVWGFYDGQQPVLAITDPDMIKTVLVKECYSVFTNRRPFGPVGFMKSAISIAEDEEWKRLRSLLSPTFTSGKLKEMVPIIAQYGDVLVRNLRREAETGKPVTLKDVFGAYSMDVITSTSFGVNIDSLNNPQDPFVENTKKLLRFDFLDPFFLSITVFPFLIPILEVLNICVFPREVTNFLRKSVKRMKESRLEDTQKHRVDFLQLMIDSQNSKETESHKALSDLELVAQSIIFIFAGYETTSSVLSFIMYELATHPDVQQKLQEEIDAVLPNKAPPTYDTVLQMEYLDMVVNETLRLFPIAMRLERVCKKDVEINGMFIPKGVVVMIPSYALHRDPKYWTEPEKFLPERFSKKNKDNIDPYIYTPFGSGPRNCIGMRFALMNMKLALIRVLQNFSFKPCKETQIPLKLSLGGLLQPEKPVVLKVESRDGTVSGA
Chain of Cytochrome P450 2C9 (Homo sapiens) (P11712 whole entry, looked up): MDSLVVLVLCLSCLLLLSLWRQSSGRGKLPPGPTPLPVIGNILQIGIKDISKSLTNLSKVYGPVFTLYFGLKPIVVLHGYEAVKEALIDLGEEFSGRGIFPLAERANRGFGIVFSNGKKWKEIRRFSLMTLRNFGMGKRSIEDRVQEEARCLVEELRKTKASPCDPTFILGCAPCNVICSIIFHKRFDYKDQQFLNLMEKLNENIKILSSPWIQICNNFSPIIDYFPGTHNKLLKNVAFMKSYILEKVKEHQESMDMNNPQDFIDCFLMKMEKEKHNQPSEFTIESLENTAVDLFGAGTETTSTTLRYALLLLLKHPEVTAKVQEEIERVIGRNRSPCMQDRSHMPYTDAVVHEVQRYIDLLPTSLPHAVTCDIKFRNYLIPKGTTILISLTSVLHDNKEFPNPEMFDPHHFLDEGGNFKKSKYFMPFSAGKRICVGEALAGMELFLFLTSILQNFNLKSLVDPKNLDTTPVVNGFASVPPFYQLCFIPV

In the case of `COc1ccccc1-c1cc(NCc2cnc(C)cn2)ncn1`, the Potency in [1] was greater than 11.4 µM; in [3], 12.6 µM (active); in [6] it was greater than 46 µM; in assay [7], greater than 46 µM; in assay [11] it was 28.2 µM (active). Besides, the activity change, negative = inhibition in assay [2] was 5.08%; in assay [4], 2.34%. The activity, negative = inhibition in assay [5] was 2.04%. In addition, the Potency entry in assay [8], in assay [9] and in [12] was “inactive” each time. In addition, in [10], the activation is 25.8%. Besides, the outcome in [13] was inactive.
As for `N#CCCn1c(=O)cnc2cnc(Oc3cccc(Cl)c3)nc21`, the activity change, negative = inhibition in assay [2] was 5.43%; in assay [4] it was -14%. Further, the activity, negative = inhibition in assay [5] is -4.72%. The results for the Potency in assay [6] and in assay [7] were greater than 9.22 µM and greater than 46 µM, respectively. The Potency entry in assay [8], in [9], in assay [11], in assay [14] and in assay [12] was “inactive” each time. Moreover, the outcome in [13] was inactive.
As to `COc1cccc(Cn2c(=O)c(-c3cn(C)c4ccccc34)nc3cnc(OC)nc32)c1`, the Potency is greater than 11.4 µM in assay [1]; 15.8 µM (active) in [3]; greater than 9.22 µM in [6]; greater than 46 µM in assay [7]; 7.94 µM (active) in assay [15]. The activity change, negative = inhibition in assay [4] is 1.88%. For the same compound, the Potency result in assay [8], in [9], in [16], in assay [11], in assay [14] and in [12] was “inactive” throughout. For the same compound, the result in assay [13] was inactive.
On to `COc1ccccc1CNc1ccnc(-c2c(C)noc2C)n1`, for which the Potency in assay [1] is greater than 11.4 µM; in [3] it was 0.398 µM (active); in assay [6], greater than 46 µM; in [7], greater than 46 µM; in assay [15], 5.01 µM (active). In addition, the activity change, negative = inhibition in assay [2] was 18%; in [4] it was -13.8%. Further, in [5], the activity, negative = inhibition is -17.2%. Moreover, the Potency entry in assay [8], in [16], in [11] and in assay [14] was “inactive” in each case. Besides, the outcome in assay [13] was inactive.
`CCNc1ncc2nc(-c3cn(C)c4ccccc34)c(=O)n(Cc3ccc(F)cc3)c2n1`: the Potency in assay [1] was greater than 11.4 µM; in [3], 15.8 µM (active); in assay [6], greater than 9.22 µM; in assay [7], greater than 46 µM; in assay [10] it was 2.51 µM (active). In addition, the activity change, negative = inhibition in assay [2] was -5.76%; in assay [4], 2.58%. The Potency result in assay [8], in assay [9], in assay [16], in assay [11] and in assay [12] was “inactive” each time. Also, the outcome in assay [13] was inactive.
Take `CN(C)C(=O)c1ccc(-c2ccc3ncnc(N4CCNCC4)c3c2)cc1`: the Potency in assay [1] is greater than 11.4 µM; in assay [6] it was greater than 46 µM; in [7], greater than 46 µM. Further, the activity change, negative = inhibition is -26.4% in assay [2] and 4.61% in [4]. For the same compound, the Potency entry in [3], in assay [8], in [9], in assay [14] and in assay [12] was “inactive” in each case. For the same compound, the activity, negative = inhibition in [5] was -3.14%. Also, in [13], the result was inactive.
Take `CN(Cc1ccco1)c1cc(-c2cccc(C#N)c2)ncn1`: the Potency in [1] was greater than 11.4 µM; in [3] it was 0.794 µM (active); in assay [6] it was greater than 46 µM; in assay [7], greater than 46 µM; in assay [11], 28.2 µM (active). Besides, the activity change, negative = inhibition in assay [2] is -7.22%; in [4], 11.4%; in [17], 12.3% [at 2.29 µM]. In addition, in assay [5], the activity, negative = inhibition was 8.43%. Moreover, the Potency result in assay [8], in [9] and in [12] was “inactive” each time. The outcome in [13] was inactive.
As to `Cn1c(=O)c(-c2cc(F)cc(F)c2)nc2cncnc21`, the Potency in [1] is greater than 11.4 µM; in assay [3] it was 0.631 µM (active); in assay [6], greater than 9.22 µM; in [7], greater than 46 µM. The activity change, negative = inhibition in assay [2] was -3.06%; in assay [4], 3.39%. In addition, the activity, negative = inhibition in [5] was 5.34%. Moreover, the Potency result in [8], in [9], in assay [16], in assay [11], in assay [14] and in assay [12] was “inactive” throughout. Also, the result in assay [13] was inactive.
